SW480 rerep: DNA re-replication induction in SW480 cells; SW480 DNA re-replication, Hoechst DNA content imaging, 48 h; Potency, µM (titrated, usually from 46.1 µM), for the others: at the top dose re-replication activation, actives largely listed as activators; 1.8% of 340,000 active; note: % of control where 0% means no effect; nearly all actives have a fitted effect of over 55% in size
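DNA re-replication was detected as more nuclei of elevated Hoechst intensity after 48 hr exposure to compound (23 nL pinned per well of 250 cells).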
MCF10A rereplic: induces DNA re-replication in MCF 10a normal breast cells; MCF 10A DNA re-replication, Hoechst nuclear intensity, 48 h; Potency, µM (series often up to 46.1 µM), for inactives: at the top dose activity, positive = re-replication, most hits filed as activators; 2.9% of 350,000 active; AID 624296; note: % of control where 0% means no effect; nearly all actives have a fitted effect of over 50% in size
VP16 counter: Gal4-VP16 reporter inhibition counter-screen; Potency, µM (doses to about 53.6 µM), for inactives: at the top dose activity, negative = inhibition, actives largely listed as inhibitors; 3.5% of 310,000 active; Drosophila S2 Gal4-VP16 UAS-luciferase, luminescence, 20 h;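 note: Gal4-VP16 expression switched on by copper sulfate through the metallothionein promoter; % is set by controls: 0 for no effect and ±100 for the full control effect; nearly all actives have a fitted effect of over 50% in size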
ELG1 DNA repair: inhibitors of ELG1-dependent DNA repair in HEK293T cells; HEK293T ELG1-luciferase reporter, luminescence, 16 h; DNA damage induced by 5-fluorouridine; Potency, µM (titrated, usually from 46.1 µM), for inactives: top-dose activity change, negative = inhibition, usual class: inhibitors; 2.3% of 330,000 active; note: % is set by controls: 0 for no effect and ±100 for the full control effect; nearly all actives have a fitted effect of over 55% in size
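5-Fluorouridine DNA damage + compound/DMSO, 2,000 cells/well, 16 h, 37 °C/5% CO2. ONE-Glo, 30 min RT, luminescence. Readout = decrease in reporter signal.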
RORgamma inh: inhibitors of mouse ROR gamma transcriptional activity. P51450. Drosophila S2 Gal4-RORgamma UAS-luciferase reporter, 20 h. Potency, µM (top dose mostly 53.6 µM), without a hit: top-dose activity change, negative = inhibition, hits mostly inhibitors. 5.4% of 310,000 active. AID 2551; note: % is set by controls: 0 for no effect and ±100 for the full control effect; nearly all actives have a fitted effect of over 60% in size
Target sequence (P51450 whole entry, looked up, the tested form may be a part): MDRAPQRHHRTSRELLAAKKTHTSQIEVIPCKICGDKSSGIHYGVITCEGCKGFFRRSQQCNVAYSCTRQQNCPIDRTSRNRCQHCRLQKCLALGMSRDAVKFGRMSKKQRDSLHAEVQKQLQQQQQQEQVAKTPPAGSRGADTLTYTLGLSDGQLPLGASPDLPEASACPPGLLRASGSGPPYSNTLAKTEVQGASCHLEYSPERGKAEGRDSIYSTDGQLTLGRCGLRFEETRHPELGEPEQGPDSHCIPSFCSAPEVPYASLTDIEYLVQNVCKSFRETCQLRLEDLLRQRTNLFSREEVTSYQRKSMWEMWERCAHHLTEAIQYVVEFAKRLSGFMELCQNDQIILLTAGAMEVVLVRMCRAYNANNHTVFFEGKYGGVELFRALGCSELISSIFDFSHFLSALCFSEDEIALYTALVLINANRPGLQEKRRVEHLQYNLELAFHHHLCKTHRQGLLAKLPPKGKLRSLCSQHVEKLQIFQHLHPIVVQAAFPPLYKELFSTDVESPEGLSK
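Stably transfected Drosophila Schneider cells are the test system, with ROR gamma fused to Gal4 and luciferase under UAS control; luminescence is read after 20 hr of 700 uM copper sulfate induction at ambient temperature.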
* marks the source's active call; other numbers are inactive results; i = inactive; ? = inconclusive; nt = no result given; [ ] = remark or other dose. Hits are enriched below; roughly 10% of the tested compounds scored in any of these assays. Calls come from the whole dose curve; as a rule, active = well fitted curve in the direction sought with a large enough effect; inconclusive = small, poorly fitted or top-dose-only effect, or another doubt; inactive = no such curve, though single readings can be large; an effect the other way counts as inactive or inconclusive. Potency is the fitted concentration of half-maximal effect.

SMILES	SW480 rerep	MCF10A rereplic	VP16 counter	ELG1 DNA repair	RORgamma inh
c1ccc(Cn2c(-c3cncs3)nc3ccccc32)cc1	4.2%	19.8%	20.0%	?	-25.7%
C/C(N)=C(/C#N)C(=O)CSc1nc2ccccc2c(=O)n1-c1ccc(C)cc1	nt	nt	-22.8%	7.31µM*	20.3%
C=C1CN(C(C(=O)OC)C(C)C)S(=O)(=O)c2ccc(F)cc21 (stereo unspecified)	nt	nt	-5.6%	nt	-1.9%
CCOP(=O)(OCC)c1nc(-c2ccc(Cl)cc2Cl)oc1N1CCCCC1	7.2%	16.4µM*	-24.1%	?	21.0%
CCS(=O)(=O)N1Cc2ccccc2CC1C(=O)Nc1cccc(OC)c1 (stereo unspecified)	0.2%	11.5%	-21.6%	2.31µM*	27.2%
O=[N+]([O-])c1cc2cccnc2c2ncccc12	14.6µM*	0.0%	2.0%	7.3µM*	-17.7%
CCCCNC(=O)c1cc2c(=O)n3cccc(C)c3nc2n(Cc2ccccc2)c1=N	-2.6%	16.7%	-0.4%	-1.7%	-28.5%
O=C1CC(Sc2nnnn2C2CCCCC2)C(=O)N1c1ccccc1 (stereo unspecified)	-17.9%	27.6%	5.01µM*	3.3%	?
O=Cc1ccc(OCCCOc2cccc3cccnc23)cc1	-7.4%	8.5%	0.4%	21.3%	20.7%
CCCOc1ccc(C(F)(F)F)cc1NS(=O)(=O)c1ccc(Cl)nc1	?	?	nt	-5.2%	nt
O=[N+]([O-])c1ccc(CCO)cc1	nt	nt	2.7%	nt	4.4%
COc1ccccc1NC(=O)Nc1ccnn1C1CCN(C(=O)c2cscn2)CC1	?	?	10.4%	?	8.7%
N/C(=N\OC(=O)c1ccc(Cl)cc1)c1ccc(Cl)cc1	1.0%	-0.3%	4.7%	?	-31.9%
Cn1c(CNC(=O)c2ccco2)nnc1SCC(=O)c1ccccc1	-7.5%	0.7%	17.7%	8.5%	28.2µM*
S=C(NCCc1ccccc1)NC1CC1	-2.2%	-4.5%	?	16.7%	4.47µM*
C=CCN1C(=O)/C(=c2\sc3nc(=O)c(Cc4ccccc4Cl)nn3c2=O)c2ccccc21	-6.4%	-0.6%	?	?	12.6µM*
CC[C@@H]1CC=C[C@H]2[C@H]1C(=O)N(Cc1ccccc1)[C@H]2c1ccoc1	1.5%[9.22 µM]	8.2µM*	?	-15.6%	?
CC1=C(C(=O)OCc2ccccc2)C(c2ccc3c(c2)OCO3)NC(=O)N1CCCC(=O)O (stereo unspecified)	-92.4%	-0.6%	nt	nt	nt
CCCC(=O)Nc1ccc(S(=O)(=O)N2CCCC2)cc1	-0.5%	-2.4%	10.5%	-4.9%	16.3%
CCCCn1c(-c2ccc(F)c(F)c2)nc2cc3[nH]c(=O)c(C(C)C)nc3cc21	0.1%	23.1µM*	-1.6%	?	16.2%
Cc1cc(NC(=O)c2c(C)noc2C)no1	?	16.4µM*	1.7%	0.0%	-12.9%
CN1CCN(C(=O)c2cc(Oc3c(F)c(F)c(F)c(F)c3F)cc(C(=O)N3CCN(C)CC3)c2)CC1	-39.3%	?	-0.9%	10.1%	2.6%
CCn1cc(C(=O)O)c(=O)c2cc(F)c(N3CCN(C(=S)NC(=O)c4ccc(F)c(F)c4)CC3)cc21	-2.8%	19.2%	?	8.7%	?
CCOc1ccc2[nH]c(=O)c(CN(Cc3ccco3)C(=O)c3ccc(Br)cc3)cc2c1	?	16.4µM*	-15.7%	-16.6%	24.2%
CCc1ccc(-c2cn3nc(C)c(C)nc3n2)cc1	15.9%	?	?	-1.4%	7.08µM*
SMILES	SW480 rerep	MCF10A rereplic	VP16 counter	ELG1 DNA repair	RORgamma inh
CCc1cc(C(=O)c2ccc(OC)cc2)c(NC(=O)CN2CCCCC2)s1	-4.7%	-1.3%	-24.0%	-4.8%	7.08µM*
Cc1ccc(-c2nc3ccccc3c(=O)n2O)cc1	3.0%	17.2%	14.1µM*	23.5%	?
COc1cccc(/C=C/c2nc(S(=O)(=O)c3ccccc3)c(N(C)C)o2)c1	?	11.6µM*	19.0%	-28.3%	0.0%
O=C(NC(=S)Nc1ccc2oc(=O)ccc2c1)c1cccc(F)c1	9.1%	2.1%	1.0%	26.8%	6.31µM*
CCN(CC)CCOC(=O)c1ccc(NC(=O)CCCN2C(=O)S/C(=C/c3ccc(OC)cc3)C2=S)cc1	22.4µM*	?	1.58µM*	1.0%	1µM*
CC(C)(C)c1ccc2c(c1)OC(C(=O)N/N=C\c1ccc[nH]1)CO2 (stereo unspecified)	4.8%	-0.4%	5.01µM*	-7.2%	7.94µM*
COc1ccc(/C=C2/SC(=S)NC2=O)cc1OCc1ccccc1	23.6%	?	17.8µM*	?	?
COc1ccc(C2C3=C(Nc4ncnn42)c2ccccc2CCC3)cc1 (stereo unspecified)	0.8%	?	-2.7%	2.8%	-30.0%
CCCCOc1cc(C)nc(NCc2ccccc2)n1	?	?	-11.4%	0.0%	?
CN(c1ccc(C(=O)NC2CCCC2)cc1)S(=O)(=O)c1ccccc1	-8.3%	25.1%	-5.5%	?	20.2%
CC(C)C(=O)Nc1ccc2nn(-c3ccccc3)nc2c1	-2.6%	2.2%	-7.1%[10 µM]	?	-28.3%
O=C(CCC(=O)Nc1ccccc1Cl)NNC(=S)Nc1ccccc1C(F)(F)F	-2.3%	6.3%	?	10.1%	7.94µM*
CCCCC/C=C\C\C=C/C=C/C=C/[C@@H](SCC(NC(C)=O)C(=O)O)[C@@H](O)CCCC(=O)O (stereo partly specified)	nt	nt	2.3%	nt	40.6%
CC(C)(C)OC(=O)[C@H](Cc1ccccc1)NC(=O)c1nc[nH]c1C(=O)NCCCCCN	-21.3%	13.4%	nt	-3.3%	nt
O=C(CN1C(=O)/C(=C\c2cccc(Br)c2)Oc2ccccc21)NCCCN1CCOCC1	14.6µM*	2.91µM*	?	0.0%	?
CN(Cc1ccccc1)C(=O)COC(=O)c1ccc[nH]c1=O	?	8.2%	nt	19.9%	nt
COc1ccc2cc(C(N)=O)c(=Nc3ccc(C)cc3)oc2c1	-5.2%	2.8%	-6.7%	?	?
O=C(O)c1ccccc1C(=O)NCc1ccc2c(c1)OCO2	1.7%	18.2%	-11.8%	24.2%	-0.3%
CS(=O)(=O)Nc1cccc(C2=NN(C(=O)c3ccccc3Cl)C(c3ccccc3O)C2)c1 (stereo unspecified)	-4.3%	9.9%	1.7%	?	?
S=C(Nc1ccccc1)Nc1ccc(OCc2ccc(Cl)cc2Cl)cc1	?	i[0.0737 µM]	7.08µM*	-22.5%	1.41µM*

Screening results from PubChem.
